In PubChem BioAssay:
The source made the active and inactive calls.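 The calls were made as follows, unless noted: active = compounds whose cell count with miR-34 switched on is under 0.7 times the count with it off; inactive = the rest.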

Key:
[1] = sensitizers of A549 cells to miR-34 induction, primary screen, imaging, A549 dox-inducible miR-34, nuclei and caspase counts (AID 1347080); conditions: A549 miR-34 inducible, Hoechst nuclei count, 48 h
[2] = survival rescue of mitochondrial mutant cells in low glucose, primary screen, MELAS cybrids, Rieske KO mouse fibroblasts, CellTiter-Glo (AID 1508586;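 active = mean z-score across replicates of 1.96 or higher in either the MELAS or the Rieske mutant cell line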;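 also: z relative to plate mean and SD of compound and empty wells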)
[3] = stronger effect = lower value, cell number ratio, induced over uninduced
[4] = measured here: relative caspase fold change +Dox/-Dox
[5] = measured here: total cells with miR-34 induction, stronger effect = lower value
[6] = measured here: total cells without miR-34 induction
[7] = MELAS cybrid survival, CellTiter-Glo 48 h, stronger effect = higher value
[8] = Rieske KO mouse fibroblast survival, CellTiter-Glo 72 h
Also: test concentration not given here.

| Structure (SMILES) | fold change [1, 3] | fold change [1, 4] | cell count [1, 5] | cell count [1, 6] | z-score [2, 7] | z-score [2, 8] |
| --- | --- | --- | --- | --- | --- | --- |
| CC1(C)S[C@H]2C(NC(=O)C(N)c3ccccc3)C(=O)N2C1C(=O)O (some centres not stated) | 0.913 (inactive) | 0.727 | 8130 | 8910 | -0.295 (inactive) | -0.19 |
| Cc1ccc(Cl)cc1N(CC(=O)Nc1c(F)cccc1F)S(C)(=O)=O | 0.888 (inactive) | 0.518 | 8090 | 9110 | -0.403 (inactive) | 0.642 |
| CCN(C)C(=O)Oc1cccc(C(C)N(C)C)c1 (configuration not stated) | 0.91 (inactive) | 0.79 | 8110 | 8910 | -0.173 (inactive) | 0.451 |
| Cc1ccc(S(=O)(=O)C=CC#N)cc1 | 0.909 (inactive) | 0.678 | 7140 | 7850 | -0.499 (inactive) | -0.608 |
| CC(C)CC(CC(=O)NO)C(=O)NC(Cc1ccc2ccccc2c1)C(=O)NC(C)C(=O)NCCN (configuration not stated) | 0.928 (inactive) | 0.561 | 8260 | 8900 | -0.492 (inactive) | -0.379 |
| CN1[C@@H]2CC(OC(=O)C(CO)c3ccccc3)C[C@H]1[C@@H]1O[C@H]12 (some centres not stated) | 0.946 (inactive) | 0.844 | 9480 | 10000 | -0.356 (inactive) | 0.736 |
| CN(C)Cc1ccc(S(=O)(=O)n2ccc(C=CC(=O)NO)c2)cc1 | 0.784 (inactive) | 0.443 | 1500 | 1910 | -0.566 (inactive) | -0.298 |
| CCOC(=O)C(CCc1ccccc1)NC(C)C(=O)N1C(=O)N(C)CC1C(=O)O (configuration not stated) | 0.891 (inactive) | 1.39 | 7920 | 8880 | 0.163 (inactive) | -0.0366 |
| O=C(C=Cc1ccc(O)c(O)c1)OCCc1ccccc1 | 1.02 (inactive) | 0.387 | 7430 | 7300 | -0.587 (inactive) | -2.25 |
| CCCCNc1ncc(C(=O)NCc2ccc(-n3ccnc3)cc2)c(NC2CCC(O)CC2)n1 (configuration not stated) | 1.3 (inactive) | 0.249 | 2450 | 1880 | 5.49 (active) | -1.88 |
| Cc1cc(C=C2SC(=S)NC2=O)c(C)n1-c1cccnc1 | 0.889 (inactive) | 0.503 | 7760 | 8720 | -0.359 (inactive) | -0.24 |
| CCC(Nc1ncnc2nc[nH]c12)c1nc2cccc(F)c2c(=O)n1-c1ccccc1 (configuration not stated) | 0.873 (inactive) | 0.869 | 6860 | 7860 | -0.15 (inactive) | 0.351 |
| C=C1C(=CC=C2CCC[C@]3(C)C(C(C)CCCC(C)C)CC[C@@H]23)CC(O)CC1O (some centres not stated) | 0.908 (inactive) | 0.753 | 6380 | 7020 | 0.162 (inactive) | 0.335 |
| C[C@@H]1C(=O)O[C@H]2CC34[C@H]5C[C@@H](C(C)(C)C)C36C(OC(=O)[C@H]6O)O[C@@]4(C(=O)O5)[C@]21O (some centres not stated) | 0.955 (inactive) | 1.23 | 7970 | 8340 | -0.0435 (inactive) | 0.0455 |
| O=C(c1ccccc1)c1ccc2nc(NC(=O)c3csc(C4CCN(c5ncnc6ccsc56)CC4)n3)[nH]c2c1 | 1.1 (inactive) | 0.341 | 2690 | 2460 | -0.654 (inactive) | -0.043 |
| COC(=O)C1=COC(OC2OC(CO)C(O)C(O)C2O)[C@H]2C(CO)=CC[C@H]12 (some centres not stated) | 0.942 (inactive) | 0.842 | 7570 | 8040 | -0.247 (inactive) | -0.0973 |
| CCC(C)Nc1cc(C(=O)NC2CC3CCC(C2)N3c2ccc(C(=O)C3CC3)cn2)c(C)cc1C(N)=O (configuration not stated) | 0.94 (inactive) | 0.437 | 2340 | 2490 | 2.2 (active) | -1.06 |
| COC1C=CC=C(C)C(=O)NC2=CC(=O)C(NCCN(C)C)=C(CC(C)CC(OC)C(O)C(C)C=C(C)C1OC(N)=O)C2=O (configuration not stated) | 1.03 (inactive) | 1.2 | 1450 | 1410 | 2.44 (active) | -2.5 |
| CCCCC(=O)OC1CC[C@H]2[C@@H]3CCc4cc(O)ccc4[C@@H]3CC[C@]12C (some centres not stated) | 0.855 (inactive) | 0.887 | 7760 | 9080 | -0.195 (inactive) | -0.141 |
| CC(C)c1c(C(=O)Nc2ccccc2)c(-c2ccccc2)c(-c2ccc(F)cc2)n1CCC(O)CC(O)CC(=O)O (configuration not stated) | 1.21 (inactive) | 0.989 | 5220 | 4330 | 0.917 (inactive) | -1.34 |
| CC1(C)CCC[C@@]2(C)[C@H]3CC(=O)O[C@]3(C)CC[C@@H]12 | 0.913 (inactive) | 0.659 | 9360 | 10200 | -0.354 (inactive) | 1.06 |
| CCC(C)C(NC(=O)C(CCC(=O)O)NC(=O)C(CC(C)C)NC(=O)C1CN=C(C(N)C(C)C)S1)C(=O)NC1CCCCNC(=O)C(CC(N)=O)NC(=O)C(CC(=O)O)NC(=O)C(Cc2cnc[nH]2)NC(=O)C(Cc2ccccc2)NC(=O)C(C(C)CC)NC(=O)C(CCCN)NC1=O (configuration not stated) | 1.05 (inactive) | 0.927 | 7610 | 7240 | -0.25 (inactive) | -0.261 |
